Compound activity as filed in PubChem.
A selection: hits, their analogues and other compounds. The true share with any hit is near 0.98%.
RTF Ca sens act = increases calcium sensitivity of human cardiac regulated thin filaments | P19429+P45379 | IANBD-labeled TnC RTF fluorescence at EC20 calcium; 0% EC20 calcium, 100% full calcium | activation, % at 7.2 µM | AID 493008 | hit rate 0.24% among 340,000;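 active = activation above the mean over all tested compounds plus 3 SD, cut at about 30% in these data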;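 also: rise in fluorescence read as greater calcium sensitivity of cardiac thin filaments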
C-LANA FP = KSHV C-LANA DNA binding inhibition. MBP-C-LANA/FAM-LBS DNA binding, fluorescence polarization. inhibition, % at 9 µM. hit rate 0.078% among 340,000. AID 504423;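 active = highest replicate inhibition at or above 60% at 9 µM, even if other replicates fall short; inactive = all replicates below 60% inhibition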
RTF Ca sens inh = cardiac RTF calcium desensitization. P19429+P45379. IANBD-labeled cardiac RTF, Ca2+ fluorescence. inhibition, % at 7.15 µM. hit rate 0.12% among 340,000. AID 493244;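 active = inhibition above the mean inhibition of all tested compounds plus 3 SD, cut at about 17% in these data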;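 also: assay run at fixed EC70 calcium of 1.6 mM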
LANA-H2A inh = blocks KSHV LANA binding to histone H2A/H2B; inhibition, % (concentration not given with the values); Q9QR71; hit rate 0.6% among 320,000; cell-free LANA-H2A/H2B peptide, fluorescence polarization; in the data active = inhibition mostly above about 10%, no sharp cut-off; inactive = mostly below about 6.7%
Keap1-Nrf2 PPI = Keap1-Nrf2 (human) interaction inhibition; hit rate 0.15% among 340,000; Q14145; inhibition, % at 9.4 µM; Keap1 Kelch-Nrf2 peptide fluorescence polarization, 1536-well; AID 504523; in the data active = inhibition above about 12%;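 also: human Keap1 Kelch domain with fluorescein labeled Nrf2 9mer peptide probe; higher means more block of Keap1 binding to Nrf2 peptide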
Target sequence (Q14145 whole entry, looked up, the tested form may be a part): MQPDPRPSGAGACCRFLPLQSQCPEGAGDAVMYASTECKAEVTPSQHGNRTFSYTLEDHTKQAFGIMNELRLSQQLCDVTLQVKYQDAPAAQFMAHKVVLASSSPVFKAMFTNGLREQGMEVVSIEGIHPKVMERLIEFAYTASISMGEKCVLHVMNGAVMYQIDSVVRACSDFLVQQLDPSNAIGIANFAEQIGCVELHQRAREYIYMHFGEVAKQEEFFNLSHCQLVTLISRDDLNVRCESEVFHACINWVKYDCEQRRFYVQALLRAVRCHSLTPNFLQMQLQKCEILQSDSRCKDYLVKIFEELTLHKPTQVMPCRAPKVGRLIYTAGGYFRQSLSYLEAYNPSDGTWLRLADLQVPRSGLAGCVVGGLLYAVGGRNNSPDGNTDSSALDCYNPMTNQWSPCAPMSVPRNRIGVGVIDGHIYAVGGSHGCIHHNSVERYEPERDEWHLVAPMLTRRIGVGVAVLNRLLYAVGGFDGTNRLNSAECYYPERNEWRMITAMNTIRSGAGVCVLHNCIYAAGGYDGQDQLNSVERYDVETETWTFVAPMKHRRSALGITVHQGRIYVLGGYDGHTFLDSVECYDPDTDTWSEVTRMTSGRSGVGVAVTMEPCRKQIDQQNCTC
Numbers stand for hits; i = inactive; nt = no result given; + = active, no number.

SMILES	RTF Ca sens act	C-LANA FP	RTF Ca sens inh	LANA-H2A inh	Keap1-Nrf2 PPI
Cc1c(Cc2ccccc2)c(=O)oc2c(CN(C)C)c(O)c(Cl)cc12	i	i	i	5.7	i
COc1ccc(/C=C/C(=O)Nc2cc(S(=O)(=O)N3CCOCC3)ccc2C)cc1OC	i	i	i	+	i
NS(=O)(=O)c1ccc(O)c(NC(=O)c2ccc([N+](=O)[O-])o2)c1	i	i	i	i	i
Cc1c(Cc2ccccc2)c(=O)oc2c(O)c(O)ccc12	nt	i	nt	nt	i
COc1ccccc1CNC(=O)COC(=O)c1cc(=O)c2ccccc2o1	i	i	i	17	i
O=C(c1cc2cc(Br)ccc2o1)N1CCOCC1	i	i	i	i	i
O=C(COc1ccc(F)cc1)OCCN1CCOCC1	i	i	i	33.9	i
Cn1cc(/C=C2\SC(=S)N(NC(=O)c3ccccc3Cl)C2=O)c2ccccc21	73.5	i	i	i	i
Cc1ccc(NC(=O)c2cc(S(=O)(=O)N3CCCCC3)ccc2N2CCOCC2)cc1S(=O)(=O)N(C)C	83	i	i	nt	i
CCN1C(=O)/C(=C/C=C2\N(CC)c3cc(S(=O)(=O)N(C)C)ccc3N2c2ccccc2)SC1=S	166.2	i	i	i	i
COc1ccc2nc(C)cc(Nc3ccc(C)cc3)c2c1	i	i	i	i	i
Cc1cc(-n2cnnn2)ccc1C(C)C	i	i	i	i	i
COc1ccc(Cc2nnc(SCC(=O)NC(C)c3ccccc3)o2)cc1 (stereo not given)	i	i	i	i	i
O=C(c1cccc([N+](=O)[O-])c1)c1ccc2c(c1)OCCOCCOCCOCCO2	nt	nt	nt	13	nt
CCC(C)NC(=O)CSc1nc2ccccc2c(=O)n1-c1c(C)n(C)n(-c2ccccc2)c1=O (stereo not given)	i	i	i	100.2	i
CN1C(=O)c2cccc(NCCCN3C(=O)c4ccccc4C3=O)c2C1=O	i	i	i	i	i
COC(=O)c1ccc(CSc2nnc(C)s2)cc1	i	i	i	i	i
CC(Oc1ccc(Cl)cc1)c1ccnn1S(=O)(=O)c1ccc(Cl)cc1 (stereo not given)	i	i	i	i	i
CC(=O)NC(CC(=O)Nc1ccc2c(c1)OCCO2)c1ccccc1 (stereo not given)	i	i	i	i	i
Cc1ccc(C)c(OCCC(=O)OCC(=O)N2c3ccccc3NC(=O)C2(C)C)c1	i	i	i	12	i
Cc1cc(C(=O)N2CCCC(C(=O)c3cccc(C(F)(F)F)c3)C2)nc(C)n1 (stereo not given)	i	i	i	14	i
Cc1ccc[n+](-c2nc([O-])sc2C=O)c1	94	83	i	29	63
CCN(CC)c1ccc(/C=C/C(=O)c2ccc(Br)cc2)cc1	476	i	i	i	i
CCN(CC)c1ccc(/C=C/c2cc(-c3ccccc3)c3ccccc3n2)cc1	319.7	i	i	i	i
COc1cccc(CN2CC(C(=O)N(C)Cc3ccc(C)cc3)CCC2=O)c1 (stereo not given)	i	i	i	14	i
SMILES	RTF Ca sens act	C-LANA FP	RTF Ca sens inh	LANA-H2A inh	Keap1-Nrf2 PPI
O=C(O)CN1C(=O)/C(=C\c2cn(CC(=O)N3CCOCC3)c3ccccc23)SC1=S	134	i	i	i	i
CC1Cc2ccccc2N1C(=O)CSc1ncccn1 (stereo not given)	i	i	i	30	i
CC(CCC(C)C(C)(C)C)[C@@H]1CC[C@H]2C3C[C@H](OS(O)(=S)=S)[C@H]4C[C@H](OS(O)(=S)=S)[C@@H](OS(O)(=S)=S)C[C@]4(C)[C@H]3CC[C@]12C (stereo not given in full) (tested in a mixture with another compound)	i	123.2	56.2	i	84.3
CC(C)CC(NC(=O)c1cccc(Cl)c1)C(=O)O (stereo not given)	i	i	i	-6.2	i
CC(C)n1cnnc1SCC(=O)Nc1ccc(N2CCCCC2)cc1	i	i	i	i	i
O=C(CSCc1cc(=O)[nH][nH]1)Nc1ccc(F)cc1	i	i	i	18	i
CC1CCCCN1C(=O)CSc1nnc(CSc2ncccn2)n1C (stereo not given)	i	i	i	i	i
N/C(=N\OC(=O)C1CCCCC1)c1cccc([N+](=O)[O-])c1	i	i	i	15	i
COc1ccc(C)cc1Nc1n[n+](-c2ccccc2)c(-c2cc([N+](=O)[O-])cc(OC)c2O)s1	46	i	i	i	i
CC(=O)Nc1ccc2c(COC(=O)CC3Sc4ccccc4NC3=O)cc(=O)oc2c1 (stereo not given)	i	i	i	i	i
Cc1ccc(OCC(=O)O)c(-n2nc3ccccc3n2)c1	i	i	i	i	i
Cc1cccc(N2C(=O)C(O)=C(C(=O)c3cccs3)C2c2ccc(C(C)C)cc2)n1 (stereo not given)	i	i	i	i	i
O=c1cc(-c2ccc(O)c(O)c2)oc2cc(O)c([C@@H]3O[C@H](CO)[C@@H](O)[C@H](O)[C@H]3O)c(O)c12	i	i	i	i	i
N=C(N)c1ccc(O)cc1	i	i	i	i	i
CN(Cc1nc2ccccc2n1C)C(=O)c1ccco1	i	i	i	i	i
